Assay outcomes as filed in PubChem BioAssay.
Most compounds without a hit are left out; they make up all but 2.3% or so of the library.
Nrf2 block: Nrf2 pathway inhibition | actives 2.1% (n = 360,000) | A549 ARE-Fluc reporter, luciferase luminescence, 18-24 h | Potency, µM (series often up to 46 µM), hits mostly inhibitors; note: nearly all actives have a fitted effect of over 60% in size
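Quantitative HTS in A549 cells stably bearing an antioxidant response element-firefly luciferase construct. Inhibition of Nrf2-driven transcription was scored by luminescence after 18-24 h of compound exposure at 37 °C.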
IDH1 R132H inh: inhibitors of human mutant IDH1 R132H; O75874; Potency, µM (top dose mostly 76.6 µM), usual class: inhibitors; IDH1-R132H enzyme, NADPH consumption, diaphorase/resazurin fluorescence; actives 0.093% (n = 390,000); note: nearly all actives have a fitted effect of over 65% in size
Target sequence (O75874 whole entry R132H, stated change not applied): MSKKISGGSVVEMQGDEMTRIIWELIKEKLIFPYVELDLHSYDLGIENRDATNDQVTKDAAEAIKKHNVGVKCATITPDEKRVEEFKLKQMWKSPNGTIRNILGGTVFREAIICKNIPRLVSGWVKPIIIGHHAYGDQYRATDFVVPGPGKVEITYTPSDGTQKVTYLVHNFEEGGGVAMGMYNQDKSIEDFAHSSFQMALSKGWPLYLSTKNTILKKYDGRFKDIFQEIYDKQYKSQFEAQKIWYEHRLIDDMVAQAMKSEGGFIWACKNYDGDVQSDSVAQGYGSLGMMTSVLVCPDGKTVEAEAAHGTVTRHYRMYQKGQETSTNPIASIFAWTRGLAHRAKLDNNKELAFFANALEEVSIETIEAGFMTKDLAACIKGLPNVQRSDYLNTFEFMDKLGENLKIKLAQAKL
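IDH1-R132H (0.5 ug/mL) preincubated 30 min with compound, then NADPH (0.016 mM) and alpha-KG (2 mM) added; 80 min at RT, pH 7.5. Remaining NADPH coupled via diaphorase/resazurin to fluorescence (540/590 nm); concentration-response curves normalized to no-enzyme control.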
A549 viability: counter-screen for Nrf2 inhibitors: cytotoxicity in A549 cells; actives 0.16% (n = 390,000); AID 504648; Potency, µM (highest dose often 46 µM), most hits filed as inhibitors; A549 ARE-Fluc cells, CellTiter-Fluor viability, 18-24 h
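Cytotoxicity counterscreen: CellTiter-Fluor fluorescence was measured in A549 ARE_Fluc cells after 18-24 h of compound exposure in a concentration series. The subsequent BugLite luminescent read reports ARE-luciferase activity.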
Apoferritin bind: candidate novel general anesthetic via apoferritin binding. P02791. apoferritin/1-aminoanthracene competitive binding, fluorescence. Potency, µM (highest dose often 77.5 µM), usual class: inhibitors. actives 0.074% (n = 350,000). AID 485281; note: nearly all actives have a fitted effect of over 20% in size
Target sequence (P02791 2-175 limits assumed): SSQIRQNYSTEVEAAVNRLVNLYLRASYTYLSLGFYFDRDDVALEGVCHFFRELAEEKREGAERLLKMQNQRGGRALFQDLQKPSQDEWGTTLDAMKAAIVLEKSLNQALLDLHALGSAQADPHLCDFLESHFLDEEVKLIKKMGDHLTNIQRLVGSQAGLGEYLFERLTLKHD
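Steps: apoferritin (10 uM) was premixed with half-saturated 1-AMA in PBS, compounds were pin-transferred, plates stood 10 min at room temperature, fluorescence was read at 380/535 nm, and curves were fitted with a Hill equation.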
Nrf2 ARE act: activators of Nrf2 (ARE) signaling | AREc32 ARE-luciferase reporter (MCF7-derived line), luminescence, 24 h | Potency, µM (series often up to 46.1 µM), most hits filed as activators | actives 0.31% (n = 410,000) | AID 624171; note: nearly all actives have a fitted effect of over 65% in size
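Luminescent ARE reporter assay in AREc32_Fluc cells: overnight plating at 37 deg C, 24 hr compound incubation, Steady-Glo added, 30 min RT before reading.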
Giardia killer: kills Giardia lamblia; Giardia lamblia trophozoite viability; activity change, % at 7.66 µM, hits read low; AID 540267; actives 0.15% (n = 340,000); in the data active = activity change below about -80%; inconclusive = between about -30% and that limit;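 note: parasites exposed to compound for two days anaerobically before the ATP read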
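Luminescence from cellular ATP indicates surviving trophozoites (100 cells/well) following 48 hrs anaerobic compound treatment at 37 deg C; signal develops 15-30 min at room temperature.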
A number is an active result; ! = not confirmed by another sample. Unless noted, calls come from the whole dose curve; as a rule, active = well fitted curve in the direction sought with a large enough effect; inconclusive = small, poorly fitted or top-dose-only effect, or another doubt; inactive = no such curve, though single readings can be large; an effect the other way counts as inactive or inconclusive.

How did Cc1ccc(C(=O)N2CC2C)cc1 (configuration not stated) do in these assays?
Nrf2 block: inactive; IDH1 R132H inh: inactive; A549 viability: inactive; Nrf2 ARE act: inactive; Giardia killer: inactive

Results for Cc1ccc(C)c(-n2c(C)nc3ccccc3c2=O)c1 ?
Nrf2 block: inactive; IDH1 R132H inh: inactive; A549 viability: inactive; Apoferritin bind: inactive; Nrf2 ARE act: inactive; Giardia killer: inactive

How did C/C1=C/C(=O)O[C@@H]2C[C@@H](CC[C@H](C)/C=C\CC1)O[C@@](O)(C1CSC(=O)N1)C2 (some centres not stated) do in these assays?
Apoferritin bind: inactive

How did COC(=O)C1=C(c2cccc(OCc3ccccc3)c2)C[C@@H]2CC[C@H]1N2C(=O)NCCCc1ccccc1 do in these assays?
Nrf2 block: 20.6µM; IDH1 R132H inh: inactive; A549 viability: inactive; Nrf2 ARE act: inactive; Giardia killer: inactive

What do the screens show for `COC(=O)C1=C(c2ccc(OCc3ccccc3)cc2)C[C@@H]2CC[C@H]1N2C(=O)NCCCc1ccccc1`?
Nrf2 block: 14.6µM; IDH1 R132H inh: inactive; A549 viability: inactive; Nrf2 ARE act: inactive; Giardia killer: inactive

What do the screens show for `C=CCn1c(O)c(C=Nc2ccc(N(CC)CC)cc2)c(=O)[nH]c1=O`?
Nrf2 block: 3.26µM; IDH1 R132H inh: inactive; A549 viability: inactive; Apoferritin bind: inactive; Nrf2 ARE act: inactive; Giardia killer: inactive

How did CC1=NN(c2ccccc2)C(=O)C1/C=C1/C(=O)NC(=O)N(c2cccc(C)c2)C1=O (configuration not stated) do in these assays?
Apoferritin bind: inactive

How did O=[N+]([O-])c1oc2ccc3ccccc3c2c1CCO do in these assays?
Nrf2 block: 18.4µM; IDH1 R132H inh: inactive; A549 viability: inconclusive; Nrf2 ARE act: inactive; Giardia killer: -94.8

What do the screens show for `C=CCn1c(O)c(C=Nc2ccc(F)cc2)c(=O)[nH]c1=O`?
Nrf2 block: inactive; IDH1 R132H inh: inactive; A549 viability: inactive; Apoferritin bind: inactive; Nrf2 ARE act: inactive; Giardia killer: inactive

Results for Cn1c(=O)oc2cc(S(=O)(=O)CCC(=O)N3CCN(c4ccccc4)CC3)ccc21 ?
Nrf2 block: inconclusive; IDH1 R132H inh: inactive; A549 viability: inactive; Apoferritin bind: inactive; Nrf2 ARE act: inactive; Giardia killer: inactive

What do the screens show for `COC(=O)C1=C(c2ccc(OCc3ccccc3)cc2)C[C@@H]2CC[C@H]1N2C(=O)NCc1ccccc1OC`?
IDH1 R132H inh: inactive; Nrf2 ARE act: inactive

What do the screens show for `Cc1cccc(N2C(=O)NC(=O)/C(=C\c3ccc4c(c3)CCCN4Cc3ccccc3)C2=O)c1`?
Nrf2 block: inactive; IDH1 R132H inh: 52.1µM; A549 viability: inactive; Apoferritin bind: inactive; Nrf2 ARE act: inactive; Giardia killer: inactive

What do the screens show for `CCC(C)C1NC(=O)C2CCCN2C(=O)C(CC(C)C)OC(=O)CCNC(=O)C(C)N(C)C(=O)C(C(C)C)N(C)C1=O` (configuration not stated)?
Nrf2 block: 5.17µM; IDH1 R132H inh: inactive; A549 viability: 8.2µM; Nrf2 ARE act: inactive; Giardia killer: inactive

How did COc1cccc(NC(=O)CSC2=Nc3ccccc3C3=NC(CCC(=O)NCCc4ccccc4)C(=O)N23)c1 (configuration not stated) do in these assays?
IDH1 R132H inh: inactive; A549 viability: inactive; Apoferritin bind: inconclusive; Nrf2 ARE act: inactive

What do the screens show for `Cc1nn(-c2nccs2)c2c1C(=O)CC(C)(C)C2Br` (configuration not stated)?
Nrf2 block: inconclusive; IDH1 R132H inh: inactive; A549 viability: inactive; Nrf2 ARE act: inactive; Giardia killer: inactive

Results for O=C1C(Cl)=C(Cl)C(=O)C(Cl)=C1Cl ?
Apoferritin bind: inactive

What do the screens show for `CC(=O)c1cn(CCCOc2ccccc2)c2ccccc12`?
Nrf2 block: 20.6µM; IDH1 R132H inh: inactive; A549 viability: inactive; Apoferritin bind: inactive; Nrf2 ARE act: inactive; Giardia killer: inactive

Results for Cc1ccc2c(c1)c(C1=c3ccccc3=NC1=O)c(O)n2C ?
Nrf2 block: inconclusive; IDH1 R132H inh: inactive; A549 viability: inactive; Apoferritin bind: inactive; Nrf2 ARE act: 11.2µM; Giardia killer: inactive

What do the screens show for `Cc1cc(OC(=O)N(C)C)nn1C(=O)N(C)C`?
Apoferritin bind: inactive

How did COc1ccc(Nc2cc(C)c3cc(NC(=O)c4ccccc4Cl)ccc3n2)cc1 do in these assays?
Nrf2 block: 25.9µM; IDH1 R132H inh: inactive; A549 viability: inactive; Apoferritin bind: inactive; Nrf2 ARE act: inactive

What do the screens show for `COc1cccc(-n2nnc3c(sc4nc(C)cc(C)c43)c2=O)c1`?
Nrf2 block: inconclusive; IDH1 R132H inh: inactive; A549 viability: inactive; Apoferritin bind: inactive; Nrf2 ARE act: inactive

What do the screens show for `CCCN1[C@H](C(=O)OC)C[C@@H]2CC[C@@H](O)C[C@@H]21`?
Apoferritin bind: inactive

Results for COc1ccc(NC(=O)c2cn(CCC#N)nc2-c2ccccc2)cc1 ?
Nrf2 block: inactive; IDH1 R132H inh: inactive; A549 viability: inactive; Apoferritin bind: inactive; Nrf2 ARE act: inactive; Giardia killer: inactive

How did COC(=O)C1=C(C(=O)OC)C2OC1c1cc3ccccc3cc12 do in these assays?
Nrf2 block: 20.6µM; IDH1 R132H inh: inactive; A549 viability: inactive; Nrf2 ARE act: inactive; Giardia killer: inactive

How did Cc1ccc(C(=O)n2c(N)nc3ccccc32)cc1 do in these assays?
Nrf2 block: inconclusive; IDH1 R132H inh: inactive; A549 viability: inactive; Apoferritin bind: inactive; Nrf2 ARE act: inactive; Giardia killer: -81.5

Results for CC(=O)[C@@H]1CC[C@H]2[C@@H]3CC[C@@H]4CC(=O)CC[C@]4(C)[C@H]3CC[C@]12C ?
Apoferritin bind: inactive

How did COc1ccc(C2CC(c3c(O)n(C4CCCCC4)c(=O)[nH]c3=O)=Nc3ccccc3S2)cc1 (configuration not stated) do in these assays?
Nrf2 block: inconclusive; A549 viability: inactive; Apoferritin bind: inactive; Nrf2 ARE act: inactive

What do the screens show for `C[C@H](N)C(=O)N[C@@H](C)C(=O)N[C@@H](Cc1ccccc1)C(=O)CCl`?
Apoferritin bind: inactive

How did Cc1ccc(C)c(N2CCN(C(=O)CCS(=O)(=O)c3ccc4c(c3)oc(=O)n4C)CC2)c1 do in these assays?
Nrf2 block: 20.6µM!; IDH1 R132H inh: inactive; A549 viability: inactive; Apoferritin bind: inactive; Nrf2 ARE act: inactive; Giardia killer: inactive

How did O=C(C(=O)N1CCOCC1)c1cn(CCCOc2ccccc2)c2ccccc12 do in these assays?
Nrf2 block: inactive; IDH1 R132H inh: inactive; A549 viability: inactive; Apoferritin bind: inactive; Nrf2 ARE act: inactive; Giardia killer: inactive

Results for Cc1c(P(=S)(c2ccccc2)c2ccccc2)[n+]2ccccc2n1CCc1ccccc1 ?
Nrf2 block: inconclusive; A549 viability: inactive; Nrf2 ARE act: inactive
